# Compound activity (PubChem)
# Only some compounds are listed: those with a hit (about 4.1% of all), similar ones and a draw of the others.
# DAX1 inh-1: inhibitors of human orphan nuclear receptor DAX1 (NR0B1). P51843. HEK293 Gal4-DAX1 luciferase reporter, luminescence. inhibition, % at 6.75 µM. 340,000 compounds, 0.99% hits. AID 504766;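 active = inhibition above the mean over all tested compounds plus 3 SD, cut at about 4.2% in these data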;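 also: 0% = DAX1-transfected cells with DMSO and 100% = empty-vector control cells with DMSO; inhibition shows as a rise in luminescence from relieved DAX1 repression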
# Target sequence (P51843 207-470 limits assumed): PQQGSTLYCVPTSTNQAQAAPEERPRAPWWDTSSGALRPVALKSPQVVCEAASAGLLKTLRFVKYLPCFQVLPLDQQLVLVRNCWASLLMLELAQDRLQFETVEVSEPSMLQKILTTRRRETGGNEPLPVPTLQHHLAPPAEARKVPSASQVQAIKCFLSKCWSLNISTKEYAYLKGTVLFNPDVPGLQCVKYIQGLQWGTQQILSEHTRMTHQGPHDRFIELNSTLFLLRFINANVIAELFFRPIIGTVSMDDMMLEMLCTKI
# ssDAF-12 act: S. stercoralis DAF-12 activation, primary screen; HEK293 ssDAF-12/GRIP1 lit1-tk-luc reporter, luminescence; % of 3 µM dafachronic acid response; activation, % at 6.8 µM; 370,000 compounds, 1% hits;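 active = activation above the mean over all tested compounds plus 3 SD, cut at about 0.9% in these data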;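 also: 0% = DMSO-only wells and 100% = 3 µM delta7-dafachronic acid wells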
# hcDAF12 agonist: H. contortus DAF-12 activation, primary screen; AID 652067; 370,000 compounds, 1.4% hits; activation, % at 6.8 µM; HEK293 hcDAF-12 lit1-tk-luc reporter, luminescence; 0% DMSO, 100% Δ7-dafachronic acid;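 active = activation above the mean of all tested compounds plus 3 SD, cut at about 5.5% in these data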;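 also: 100% = response to 3 µM Δ7-dafachronic acid high control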
# hgDAF12 agonist: agonists of H. glycines DAF-12 nuclear receptor; activation, % at 6.8 µM; 370,000 compounds, 1.8% hits; HEK293 GAL4-hgDAF12 UAS-luciferase reporter, agonist luminescence; normalized to butyrate control; AID 687014;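 active = activation above a cutoff set at the mean of all screened compounds plus 3 SD, cut at about 10% in these data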;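 also: 0% = DMSO wells and 100% = sodium butyrate wells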
# DAX1 inh-2: blocks DAX1 repression of SF-1 activated StAR promoter. HEK293T StAR-luciferase reporter, SF-1/DAX-1 repression relief. inhibition, % at 6.8 µM. 370,000 compounds, 1.1% hits. AID 652010;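 active = inhibition above the mean over all tested compounds plus 3 SD, cut at about 3.6% in these data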;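 also: 0% = DAX-1 cells with DMSO and 100% = cells lacking DAX-1 with DMSO; higher inhibition means more luminescence from relief of DAX-1 repression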
# Numbers without * were called inactive; / = not tested or not shown.
SMILES,DAX1 inh-1,ssDAF-12 act,hcDAF12 agonist,hgDAF12 agonist,DAX1 inh-2
Cc1ccc(NC2SC(=O)N(CC(=O)O)C2=O)cc1 (configuration not stated),1,1.2*,5,2,0
Cc1cc(Oc2nc3c(C)cccn3c(=O)c2/C=C(\C#N)S(=O)(=O)c2ccccc2)ccc1Cl,0,1,6.2*,4,1
Cc1ccc(-n2c(SCC(=O)Nc3ccc(OCc4ccccc4)cc3)nnc2-c2ccco2)cc1,/,-1,3,-1,-2
O=C(Cn1cncn1)c1ccccc1,5.7*,0,-2,0,0
Clc1ccc(/C=N/NC(=Nc2ccccc2)c2ccccn2)c(Cl)c1,3,0,6,12*,3
Cc1ccc(OCC(=O)c2c[nH]c3ccccc23)c([N+](=O)[O-])n1,3,1,6.3*,4,2
CC1CCCCC1NC(=O)C1CCN(S(=O)(=O)c2ccc3c(c2)CCC(=O)N3)CC1 (configuration not stated),5.1*,-2,1,-3,0
O=C(NCc1ccco1)C1CCN(S(=O)(=O)c2cccc3cccnc23)CC1,2,-2,1,1,0
O=C(NN=C1CCN(Cc2ccccc2)CC1)c1ccccc1,2,0,2,11*,1
O=C(C(=O)N1CCC(CNS(=O)(=O)c2ccc(F)cc2)CC1)c1cccs1,/,0,2,0,-1
CC(=O)Nc1cc(C)ns1,4.3*,-1,-1,4,0
CC[C@@]1(C(=O)OC)N[C@H](CN(C)C(=O)Nc2ccc(F)cc2)[C@@H]2C(=O)N(Cc3ccccc3)C(=O)[C@@H]21,-1,0,0,1,0
CCOC(=O)CC(=O)CSc1nc2c(cc1C#N)CCCCCC2,0,-1,1,0,0
C/C(=N/NC(=O)c1sc(NS(=O)(=O)c2ccccc2)nc1C)c1ccccc1,5.6*,-1,-1,0,0
COC(=O)[C@]12C[C@H](CC(=O)NCC34CC5CC(CC(C5)C3)C4)C(=O)N(Cc3cccc4ccccc34)C1=C[C@H](C(C)(C)C)O[C@@H]2C,/,-1,-1,3,-1
O=[N+]([O-])c1cncc2[nH]cnc12,/,-2,-1,3,2
O=C1CCCc2c1sc1nc3n(c(=O)c21)CCCCC3,2,-1,1,10*,1
Cc1cccc(NC(=O)Cn2c(O)c(N=NC(=O)c3ccccc3O)c3ccccc32)c1,-1,1,6.0*,2,0
CC1(C)CC(=O)C=C(Nc2ccccc2NC(=O)c2ccc(F)cc2F)C1,/,-1,0,1,-1
Clc1ccc(Nc2ncnc3c2cnn3-c2ccccc2)cc1,1,-2,0,2,2
Cc1cc(OCCN2CCOCC2)ccc1Cl,2,0,5,12*,0
Cc1ccc(OCc2nnc(SCC(=O)Nc3ccc4c(c3)OCO4)n2Cc2ccco2)cc1,/,-1,-2,2,-2
CCC(C(N)=NCCc1ccc(OC)c(OC)c1)c1ccccc1 (configuration not stated),0,-1,4,-1,0
C(=NOCCc1ccccc1)c1ccncc1,1,1.3*,1,8,1
COc1ccc(C(CNC(=O)c2cccc(S(=O)(=O)Nc3ccc(F)cc3)c2)N2CCCC2)cc1 (configuration not stated),-1,0,-2,-2,3.6*
SMILES,DAX1 inh-1,ssDAF-12 act,hcDAF12 agonist,hgDAF12 agonist,DAX1 inh-2
COc1ccc(NC(=O)NC2CCN(S(=O)(=O)c3ccc(F)cc3)CC2)cc1OC,/,-1,-4,2,1
COc1ccccc1C(O)Cc1nc2ccccc2n1C (configuration not stated),0,-1,1,4,0
COC(=O)[C@]12C[C@H](CC(=O)NCc3ccc(OC)c(OC)c3)C(=O)N(CCc3ccc(OC)c(OC)c3)C1=C[C@H](COCc1ccccc1)O[C@@H]2C,/,-1,-4,-2,0
Cc1cccc(C)c1N=C1NN=C(c2ccccc2F)CS1,3,0,1,9,0
O=C(NN=C1CCCCCCCCCCC1)c1ccccc1F,0,0,3,12*,3
CCOC(=O)CON1C(=O)C(C)(C)N(OCC(=O)OCC)C(=O)C1(C)C,0,1.0*,0,-1,1
COc1ccc2c(C)cc(SCC(=O)c3ccc4c(c3)OCO4)nc2c1,-1,3.4*,4,5,0
Cc1ccccc1C(=O)N[C@@H](Cc1cccnc1)C(=O)N1CCC[C@H]1C(=O)NC1CCCC1,/,0,0,-5,0
Clc1ccccc1N/N=C/c1ccc2c(c1)OCO2,4.3*,-1,4,10,2
